Laboratory results taken from PubChem BioAssay.
The source made the active and inactive calls.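 How the source made its calls, unless noted: active means at least 20% inhibition of 6-phosphogluconate dehydrogenase activity; inactive means the rest.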

How the values were obtained:
[1] = stimulators of insulin release from INS-1E, primary screen, cell-based, 5 mM glucose, NPC library (AID 1117329;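 active means compound raises insulin release from rat beta cells at 5 mM glucose, no numeric limit stated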); details: rat INS-1E insulin secretion, at 10 µM, stronger effect = higher value
[2] = growth inhibition of GSK3B-pretreated HCT116 cells – cell-based, CellTiter-Glo, 0.2 to 20 µM (AID 1117336;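 active means compounds lowering colon cancer cell viability after pretreatment blocking the GSK3B kinase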); details: HCT116 viability after GSK3B inhibitor, at 20 µM, stronger effect = higher value
[3] = inhibition of endothelial tube formation, primary screen, imaging, VEGF stimulated, CD31 staining, tube area, NPC library (AID 1117340;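 active means compound that reduces growth-factor-driven endothelial tube area in a mixed cell culture, no cutoff stated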); details: VEGF-stimulated ADSC/ECFC co-culture, at 10 µM, stronger effect = higher value
[4] = GLP1 release stimulators, primary, NCI-H716, NPC library (AID 1117341;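 active means compound raises GLP1 secretion from the human gut endocrine cells, with no numeric limit stated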); details: NCI-H716 cells, at 10 µM, stronger effect = higher value
[5] = HCT116 colon cancer cell growth inhibition, primary screen, CellTiter-Glo luminescence, NPC library (AID 1117342;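 active means compounds that lower survival of HCT116 colon cancer cells in the luminescence readout, no numeric limit stated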); details: at 20 µM (top of the series)
[6] = reduced SW480 viability measured with CellTiter-Glo, NPC library, primary (AID 1117343;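 active means compounds that lower viability of the colon cancer cells in the luminescence readout, with no numeric limit stated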); details: CellTiter-Glo luminescence; at 20 µM (top of the series)
[7] = NPC library primary testing for decreased DLD-1 cell viability via CellTiter-Glo (AID 1117346;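 active means compounds that lower survival of DLD-1 colon cancer cells in the luminescence readout, no cutoff given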); details: DLD-1 viability, CellTiter-Glo luminescence; at 20 µM (top of the series)
[8] = target: 6-phosphogluconate dehydrogenase, decarboxylating (Homo sapiens) (UniProt P52209); assay: inhibition of human phosphogluconate dehydrogenase – biochemical, recombinant enzyme, NADPH absorbance, primary screen (AID 1159550); details: recombinant 6PGD, NADPH absorbance 341 nm; at 10 µM; stronger effect = higher value
[9] = modulation of C. elegans fzo-1 (AID 1259413; call rule not given here;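 further: fzo-1 mutant C. elegans worms in liquid wells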); details: C. elegans fzo-1 modulator screen, mean read-out; stronger effect = higher value
[10] = EMT-state selective cytotoxicity in co-culture – imaging, PC-3E GFP, TEM4-18 mCherry, primary screen (AID 1345086;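 active means compounds killing one labelled cell type while sparing the other, by normalised counts and ratio limits, not self-fluorescent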;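 on all read-outs here: cells exposed to compound for 72 h before imaging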;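 on red/green cell ratio (normalised): normalised mesenchymal count divided by normalised epithelial count so high means epithelial killing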); details: PC-3E GFP / TEM4-18 mCherry co-culture, imaging cell counts, at 1 µM; for red/green cell ratio (normalised): actives lie on both sides, counts scaled to control wells, 1 = unselective
[11] = measured here: epithelial PC-3E GFP cell survival
[12] = measured here: mesenchymal TEM4-18 mCherry cell survival

Sequence of 6-phosphogluconate dehydrogenase, decarboxylating (Homo sapiens) (P52209 whole entry, looked up): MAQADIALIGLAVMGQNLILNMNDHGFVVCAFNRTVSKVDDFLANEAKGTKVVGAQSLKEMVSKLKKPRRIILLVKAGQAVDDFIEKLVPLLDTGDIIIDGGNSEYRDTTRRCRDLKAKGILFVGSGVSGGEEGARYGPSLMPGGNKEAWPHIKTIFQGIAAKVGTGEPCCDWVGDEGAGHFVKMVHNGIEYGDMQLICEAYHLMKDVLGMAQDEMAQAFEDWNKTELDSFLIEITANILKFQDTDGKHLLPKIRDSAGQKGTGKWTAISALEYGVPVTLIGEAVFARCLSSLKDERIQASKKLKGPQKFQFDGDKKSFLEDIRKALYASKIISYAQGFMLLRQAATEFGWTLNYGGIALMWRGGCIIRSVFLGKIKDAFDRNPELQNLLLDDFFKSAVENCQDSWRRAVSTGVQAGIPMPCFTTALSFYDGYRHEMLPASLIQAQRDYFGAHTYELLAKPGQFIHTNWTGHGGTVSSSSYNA

O=C(O)CCCC[C@@H]1SC[C@@H]2NC(=O)N[C@@H]21
inactive: insulin secretion stimulation [1] -0.9% | viability decrease [2] -1.65% | tube area decrease [3] -24.1% | GLP1 secretion stimulation [4] 1.6% | inhibition of viability [5] -15% | viability decrease (inhibition) [6] 33.7% | viability decrease (inhibition) [7] 4.5% | inhibition [8] 12.7%

CC[N+](C)(C)Cc1ccccc1Br
active: viability decrease (inhibition) [6] -1.6%
inactive: insulin secretion stimulation [1] 2.5% | viability decrease [2] -18.7% | tube area decrease [3] 10% | GLP1 secretion stimulation [4] -3% | inhibition of viability [5] 27.2% | viability decrease (inhibition) [7] 10.8% | inhibition [8] -1.68%

CC1=C(C(=O)O)N2C(=O)[C@@H](NC(=O)[C@H](N)c3ccc(O)cc3)[C@H]2SC1
inactive: insulin secretion stimulation [1] -0.5% | viability decrease [2] -2.2% | tube area decrease [3] -4.7% | GLP1 secretion stimulation [4] -0.3% | inhibition of viability [5] 7.3% | viability decrease (inhibition) [6] 7.8% | viability decrease (inhibition) [7] 7.3% | inhibition [8] -1.37%

Oc1c(Cl)cc(Cl)c(Cl)c1Cc1c(O)c(Cl)cc(Cl)c1Cl
inactive: insulin secretion stimulation [1] -3.4% | GLP1 secretion stimulation [4] 17.4% | inhibition [8] -10.3% | mean signal [9] 211 | red/green cell ratio (normalised) [10] 0.64
0.53: normalised cell number [10, 12]
active: viability decrease [2] 117% | tube area decrease [3] 108% | inhibition of viability [5] 124% | viability decrease (inhibition) [6] 149% | viability decrease (inhibition) [7] 101%
0.83: normalised cell number [10, 11]

CN(C)C(=O)Nc1ccc(Cl)c(Cl)c1
inactive: insulin secretion stimulation [1] -2.3% | viability decrease [2] -3.75% | tube area decrease [3] -17.1% | GLP1 secretion stimulation [4] -0.7% | inhibition of viability [5] -2.8% | viability decrease (inhibition) [6] 11.2% | viability decrease (inhibition) [7] 13.6% | inhibition [8] -8.44%

Cc1cc2nc3c(=O)[nH]c(=O)nc-3n(C[C@H](O)[C@H](O)[C@H](O)CO)c2cc1C
inactive: insulin secretion stimulation [1] 0.9% | viability decrease [2] -45.7% | tube area decrease [3] 36.1% | GLP1 secretion stimulation [4] -0.4% | inhibition of viability [5] 0.1% | viability decrease (inhibition) [6] 11.1% | viability decrease (inhibition) [7] -5.4% | inhibition [8] -2.13%

NC(N)=Nc1nc(CSCC/C(N)=N/S(N)(=O)=O)cs1
inactive: insulin secretion stimulation [1] 2.8% | viability decrease [2] 6.7% | tube area decrease [3] 6.4% | GLP1 secretion stimulation [4] 1.4% | inhibition of viability [5] -8.7% | viability decrease (inhibition) [6] 0.7% | viability decrease (inhibition) [7] -10.3% | inhibition [8] 5.97% | mean signal [9] 276

CN1CCN(C2=Nc3ccccc3Oc3ccc(Cl)cc32)CC1
inactive: insulin secretion stimulation [1] 0.1% | viability decrease [2] -29.5% | GLP1 secretion stimulation [4] 1.6% | inhibition of viability [5] 30.1% | inhibition [8] -14% | mean signal [9] 262 | red/green cell ratio (normalised) [10] 0.99
1.09: normalised cell number [10, 12]
active: tube area decrease [3] 43.3% | viability decrease (inhibition) [6] 107% | viability decrease (inhibition) [7] 85%
1.1: normalised cell number [10, 11]

CC(=O)OCC(=O)[C@@]1(O)[C@H](OC(C)=O)C[C@H]2[C@@H]3CCC4=CC(=O)C=C[C@]4(C)[C@@]3(F)[C@@H](O)C[C@@]21C
inactive: insulin secretion stimulation [1] 2.1% | viability decrease [2] -9% | tube area decrease [3] -8.6% | GLP1 secretion stimulation [4] 2.4% | inhibition of viability [5] -8.2% | viability decrease (inhibition) [6] 18.4% | viability decrease (inhibition) [7] -14.1% | inhibition [8] 14.6%

CCCCCCc1ccc(O)cc1O
0.96: normalised cell number [10, 12]
active: viability decrease [2] 65.4% | viability decrease (inhibition) [6] 84.1% | viability decrease (inhibition) [7] 56.2%
1.14: normalised cell number [10, 11]
inactive: insulin secretion stimulation [1] 9.8% | tube area decrease [3] 30.7% | GLP1 secretion stimulation [4] 4.2% | inhibition of viability [5] 41.8% | inhibition [8] -8.5% | red/green cell ratio (normalised) [10] 0.84

C=CC(N)CCC(=O)O (stereo not given)
inactive: insulin secretion stimulation [1] 1.4% | viability decrease [2] -25.5% | tube area decrease [3] -14.9% | GLP1 secretion stimulation [4] -0.9% | inhibition of viability [5] 10.9% | viability decrease (inhibition) [6] -15.3% | viability decrease (inhibition) [7] -6.8% | inhibition [8] -0.693%

O=C1O[C@H](CO)[C@@H](O)[C@H](O)[C@H]1O
inactive: insulin secretion stimulation [1] 1.8% | viability decrease [2] -0.7% | tube area decrease [3] -3.8% | GLP1 secretion stimulation [4] -2.6% | inhibition of viability [5] 14.6% | viability decrease (inhibition) [6] 31.1% | viability decrease (inhibition) [7] 20% | inhibition [8] -9.11%

O=C1c2ccccc2C(=O)c2c1ccc(O)c2O
1.05: normalised cell number [10, 11]
inactive: insulin secretion stimulation [1] -2% | viability decrease [2] 45.6% | tube area decrease [3] -9.9% | GLP1 secretion stimulation [4] -3.8% | inhibition of viability [5] 9.2% | inhibition [8] 1.17% | red/green cell ratio (normalised) [10] 0.87
0.91: normalised cell number [10, 12]
active: viability decrease (inhibition) [6] 112% | viability decrease (inhibition) [7] 65.7%

NCCS
inactive: insulin secretion stimulation [1] 2.9% | viability decrease [2] -8.4% | tube area decrease [3] -3.5% | GLP1 secretion stimulation [4] -3.8% | inhibition of viability [5] 2.53% | viability decrease (inhibition) [6] -332% | viability decrease (inhibition) [7] -14.1% | inhibition [8] -14% | red/green cell ratio (normalised) [10] 1.27
1.16: normalised cell number [10, 12]
0.91: normalised cell number [10, 11]
